Results reported in PubChem BioAssay AID1159580 (chemical genetic matrix, 2015).
Several values for one entry are separate records, joined by “and”; a condition that tells them apart may be missing. Equal entries are not always repeated. Hit rate of the full screen: of about 5,500 compounds, about 2,000 (36%) were called active. Another 18% or so got no clear call; they are omitted. No stated cut-off is given here; in the data, active means normalized growth mostly below about 0.91 (no sharp cut-off); inconclusive means no clear call, values can overlap the other calls; inactive means mostly above about 0.92. The list shows a part of the results.

Assay: chemical genetic growth profiling, strain panel (AID 1159580);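 further: tested at 20 µM; growth read once vehicle control cultures reached saturation at 30 °C; 1 = growth at the plate median or of vehicle wells; lower values mean less growth of the strain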
Settings: S. cerevisiae deletion strains, growth OD

Measured: normalized growth

CN1C2CCC1CC(OC(c1ccccc1)c1ccccc1N)C2 (stereo unspecified)
inactive: locus YAL013W, strain DEP1, hits give low values 0.993 | locus YAL021C, strain ccr4, hits give low values 0.985 | locus YAL026C, strain drs2, hits give low values 1.01 | locus YAL030W, strain snc1, hits give low values 0.994 | locus YAL040C, strain CLN3, hits give low values 1.01 | locus YBL061C, strain skt5, hits give low values 0.995 | locus YBR009C, strain hhf1, hits give low values 0.998 | locus YBR021W, strain FUR4, hits give low values 0.993 | locus YBR023C, strain chs3, hits give low values 0.989 | locus YBR171W, strain sec66, hits give low values 1 | locus YBR229C, strain ROT2, hits give low values 0.998 | locus YBR231C, strain swc5, hits give low values 1 | locus YBR279W, strain paf1, hits give low values 1 | locus YCL011C, strain gbp2, hits give low values 1 | locus YCL016C, strain dcc1, hits give low values 0.994 | locus YCL029C, strain bik1, hits give low values 1.03 | locus YCL061C, strain MRC1 (second series), hits give low values 1 | locus YCL061C, strain MRC1, hits give low values 0.997 | locus YCL069W, strain vba3, hits give low values 1 | locus YCR088W, strain abp1, hits give low values 0.997 | locus YDL005C, strain med2, hits give low values 0.99 | locus YDL035C, strain GPR1, hits give low values 1.01 | locus YDL040C, strain nat1, hits give low values 0.991 | locus YDL074C, strain BRE1, hits give low values 1 | locus YDL101C, strain DUN1, hits give low values 1.01 | locus YDL134C, strain PPH21, hits give low values 1.01 | locus YDL185W, strain tfp1, hits give low values 1.01 | locus YDL192W, strain arf1, hits give low values 1.02 | locus YDR001C, strain nth1, hits give low values 1.01 | locus YDR069C, strain doa4, hits give low values 1 | locus YDR101C, strain arx1, hits give low values 1.01 | locus YDR137W, strain rgp1, hits give low values 0.98 | locus YDR150W, strain NUM1, hits give low values 1.01 | locus YDR159W, strain sac3, hits give low values 1 | locus YDR162C, strain NBP2, hits give low values 1 | locus YDR195W, strain ref2 0.976 | locus YDR297W, strain sur2, hits give low values 1.01 | locus YDR318W, strain mcm21, hits give low values 1.01 | locus YDR334W, strain swr1, hits give low values 1 | locus YDR335W, strain msn5, hits give low values 0.996 | locus YDR363W, strain ESC2, hits give low values 0.962 | locus YDR388W, hits give low values 1.01 | locus YDR392W, strain spt3, hits give low values 1.01 | locus YDR502C, strain sam2, hits give low values 1.01 | locus YEL003W, strain gim4, hits give low values 1.01 | locus YEL037C, strain rad23, hits give low values 1 | locus YEL061C, strain CIN8 (second series), hits give low values 1.03 | locus YEL061C, strain CIN8, hits give low values 1 | locus YER002W, strain NOP16, hits give low values 1 | locus YER015W, strain faa2, hits give low values 0.987 | locus YER016W, strain bim1, hits give low values 0.991 | locus YER110C, hits give low values 1.01 | locus YER111C, strain swi4, hits give low values 0.989 | locus YER155C, strain BEM2 (second series), hits give low values 0.988 | locus YER155C, strain BEM2, hits give low values 0.996 | locus YER167W, strain BCK2, hits give low values 1.02 | locus YFR010W, strain ubp6, hits give low values 0.996 | locus YGL078C, strain dbp3, hits give low values 1.01 | locus YGL086W, strain mad1, hits give low values 1.01 | locus YGL167C, strain pmr1, hits give low values 0.999 | locus YGL173C, strain kem1, hits give low values 0.999 | locus YGL227W, strain vid30, hits give low values 0.991 | locus YGL240W, strain doc1, hits give low values 0.997 | locus YGL248W, strain PDE1, hits give low values 1.01 | locus YGL253W, strain hxk2, hits give low values 0.998 | locus YGR078C, strain PAC10, hits give low values 1.01 | locus YGR135W, strain pre9, hits give low values 1.01 | locus YGR229C, strain SMI1, hits give low values 0.992 | locus YGR252W, strain gcn5, hits give low values 1 | locus YHR013C, strain ard1, hits give low values 0.979 | locus YHR027C, strain rpn1, hits give low values 0.999 | locus YHR030C, strain SLT2, hits give low values 1.01 and 0.978 | locus YHR079C, strain IRE1 (second series), hits give low values 1.01 | locus YHR079C, strain IRE1, hits give low values 0.991 | locus YHR094C, strain hxt1, hits give low values 1.01 | locus YHR129C, strain ARP1, hits give low values 1.01 | locus YHR142W, strain chs7, hits give low values 1 | locus YHR200W, strain rpn10, hits give low values 1.02 | locus YIL066C, strain RNR3, hits give low values 0.994 | locus YIL073C, strain SPO22, hits give low values 1.05 | locus YIL125W, strain kgd1, hits give low values 1 | locus YIR030C, strain dcg1, hits give low values 1.01 | locus YJL092W, strain hpr5, hits give low values 1.01 | locus YJL095W, strain BCK1 (second series), hits give low values 1.01 | locus YJL095W, strain BCK1, hits give low values 1 and 0.969 | locus YJL115W, strain asf1, hits give low values 0.997 | locus YJL129C, strain trk1, hits give low values 1.01 | locus YJL134W, strain LCB3, hits give low values 1.01 | locus YJL154C, strain vps35, hits give low values 1 | locus YJL164C, strain tpk1, hits give low values 1 | locus YJL166W, strain qcr8, hits give low values 1.02 | locus YJL168C, strain set2, hits give low values 1.01 | locus YJL187C, strain SWE1 (second series), hits give low values 1.01 | locus YJL187C, strain SWE1, hits give low values 0.998 | locus YJR043C, strain POL32, hits give low values 1.02 | locus YJR066W, strain TOR1, hits give low values 0.926
